Measurements taken from PubChem BioAssay AID977606 (Broad Institute, 2014).
Out of some 1,500 compounds screened, about 430 (29%) were called active. No rule for the calls is given here. The list is a sample of the results. Entries with a potency or affinity are not part of this list.

Assay: insulin secretion activators without glucose, dose response, counter-screen for glucose-dependent insulin secretion activators, cell-based, INS-1E, Gaussia luciferase, luminescence, cherry-pick (AID 977606);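 also: 0% = median of neutral control wells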
Conditions: INS-1E Gaussia luciferase insulin secretion, no glucose, 100% = twice neutral-control luminescence; series mostly up to 35 µM; activation: at the top concentration

SMILES | activation
C=CCOc1cccc(C(=O)N2CCC(CCC(=O)NC3CC3)CC2)c1 | -12.5% (inactive)
COc1ccc(CCNc2ccncn2)cc1OC | -4.77% (inactive)
Cc1cc2cc(C#N)c(N3CCOCC3)nc2cc1Cl | -1.36% (inactive)
CCN1CCN(CCCNC(=O)c2ccc3c(c2)N(Cc2ccccc2)CCS3)CC1 | 37.4% (inactive)
Nc1[nH]c(C(=O)c2ccccc2)c(-c2c(F)cccc2F)c1C(=O)c1ccc(Cl)c(Cl)c1 | 58.5% (inactive)
Cc1cn(CC(C)C)c(=O)n(-c2ccccc2)c1=O | -7.49% (inactive)
COc1cc2c(cc1OC)CN(C(=O)Cc1ccccc1)CC2 | -4.85% (inactive)
COc1ccc(CC(=O)OCC(=O)N2CCc3ccccc32)cc1OC | 3.22% (inactive)
CC/C(O)=C1\C(=O)CC(C)(C)CC1=Nc1ccccc1C | -0.909% (inactive)
CC(C)(C)c1ccc(C#C[C@@H]2C=C[C@H]3OC(=O)CC/C=C/CCC(=O)OC[C@H]3O2)cc1 | 14.5% (inactive)
CC1CCc2nc(N)c(C#N)c(-c3ccncc3)c2C1 (configuration not stated) | -10.7% (inactive)
Cc1c(C=O)c2ccccn2c1C(=O)c1ccc(F)cc1 | 0.457% (inactive)
COc1ccccc1Nc1c2c(nc3ccc(N)cc13)CCCC2 | 11.6% (inactive)
CN(C)c1ccc(CC(=O)N2CCCCC2c2cc(C(=O)Nc3ccccc3Cl)no2)cc1 (configuration not stated) | -26.1% (inactive)
O=C(O)CNS(=O)(=O)c1ccc2c(c1)Cc1cc(S(=O)(=O)NCC(=O)O)ccc1-2 | -4% (inactive)
CCc1cc2c(COC(=O)c3cccc(S(C)(=O)=O)c3)cc(=O)oc2cc1O | -16.9% (inactive)

SMILES | activation
CCN(CC)C(=O)Cn1cc(C(=O)C(=O)N2CCN(Cc3ccccc3)CC2)c2ccccc21 | 11.5% (inactive)
Cc1ccc(-c2nc3c(=O)n(C)c4ccccc4c3o2)cc1 | -7.37% (inactive)
O=C(CC(c1ccccc1)c1ccco1)N1CCOCC1 (configuration not stated) | 34.3% (inactive)
CC(C)CCC(O)(CCC(C)C)C(=O)NN1CCCCC1 | -21.7% (inactive)
COc1ccc(C2=NN(c3ccc(C(=O)O)cc3)C(c3ccc(OC)c(OC)c3)C2)cc1 (configuration not stated) | -0.29% (inactive)
CCOc1cc(C2C3=C(CC(C)(C)CC3=O)Nc3n[nH]c(C)c32)ccc1O (configuration not stated) | 0.859% (inactive)
CC(C)CCN1C(=O)CSCC1(C)C(=O)NC(C)C (configuration not stated) | -4.81% (inactive)
CCCc1nnc2c(N(C)S(=O)(=O)c3ccc(C)cc3)nc3ccccc3n12 | -6.68% (inactive)
Cc1cc(=O)[nH]c2c1c(C)nn2C1CCCC1 | 1.46% (inactive)
N#Cc1sc2nc(C3CC3)cc(-c3ccccc3)c2c1N | 1.96% (inactive)
COc1cc2c(cc1OC)C1=C(C#N)CCC(=NC(=O)c3ccco3)N1CC2 | 11.7% (inactive)
O=C(CN1C(=O)CCC1=O)Nc1cccc2c1C(=O)NC2=O | -11.5% (inactive)
Cc1cc(-c2ccc(Br)cc2)n2nc(C)cc2n1 | -1.47% (inactive)
CSc1ncccc1C(=O)NCCc1ccccc1F | 2.04% (inactive)
CSc1ccc2nnc(-c3cccc(F)c3)n2n1 | 2.54% (inactive)
CCSc1nnc2ccc(-c3ccc(C)cc3)nn12 | 0.044% (inactive)
